One assay deals with CRL-7250. Description: Cytotoxic Profiling of Annotated Libraries Using Quantitative High-Throughput Screening (AID 1296008). On max response: on the % scale 0 is the no-effect control and ±100 the full control effect. The settings on record: Five cell lines viability, CellTiter-Glo ATP luminescence, 48-72 h; max response: stronger effect = lower value. A digest of the protocol:
(§1)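 Compounds were pin-transferred onto cells and incubated 48 or 72 hr at 37 degree Celsius, 95% humidity. CellTiter-Glo was added, plates sat 10 min at room temperature, then ATP-coupled luminescence was imaged as the viability read-out.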
Background: ATP-based viability assays read luminescence as a measure of living cells.

A further assay relates to HEK293. The description is as above. The following applies: Five cell lines viability, CellTiter-Glo ATP luminescence, 48-72 h; max response: stronger effect = lower value. A digest of the protocol:
as §1

The next assay has as its system PC15. In words: qHTS profiling for inhibitors of Plasmodium falciparum proliferation (AID 504749). The settings on record: P. falciparum in erythrocytes, SYBR Green DNA, 72 h; series mostly up to 28.7 µM. A digest of the protocol:
(§2)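 Parasite proliferation within erythrocytes, 72 h exposure. Endpoint: SYBR Green I fluorescence after overnight lysis at room temperature. Controls: 0.29 uM artemisinin, DMSO.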

A further assay deals with PC26. Described as above. The following applies: P. falciparum in erythrocytes, SYBR Green DNA, 72 h; series mostly up to 28.7 µM. In outline: as §2
The test system of the next assay is PC49. Described as above. The settings on record: P. falciparum in erythrocytes, SYBR Green DNA, 72 h; series mostly up to 28.7 µM. In outline: as §2
The test system of another assay is SC27B. The description is as above. The following applies: P. falciparum in erythrocytes, SYBR Green DNA, 72 h; series mostly up to 28.7 µM. In outline:
as §2

The next assay deals with TAB109. The description is as above. The settings on record: P. falciparum in erythrocytes, SYBR Green DNA, 72 h; series mostly up to 28.7 µM. A digest of the protocol:
as §2

A further assay concerns TAB113. Described as above. The following applies: P. falciparum in erythrocytes, SYBR Green DNA, 72 h; series mostly up to 28.7 µM. In outline:
as §2

The next assay concerns TAB165. The assay is described as above. The settings on record: P. falciparum in erythrocytes, SYBR Green DNA, 72 h; series mostly up to 28.7 µM. In outline:
as §2

In a further assay the test system is W2. The assay is described as above. The following applies: P. falciparum in erythrocytes, SYBR Green DNA, 72 h; series mostly up to 28.7 µM. A digest of the protocol: as §2

Results filed as inconclusive are left out. A number with no mark means an inactive call. The source made the active and inactive calls. The call rests on the fitted dose curve; in most records, active means well fitted inhibition curve with a large enough effect; inconclusive means small, poorly fitted or top-dose-only effect; inactive means flat fitted curve, though single readings scatter.

20 molecules from PubChem BioAssay (NCATS) can be followed below.
Further: nearly all actives have a fitted effect of over 60% in size.
Potency means the concentration at half of the fitted maximal effect.

`COc1cc(Cc2cnc(N)nc2N)cc(OC)c1OC`: the molecule was classed as inactive with CRL-7250 and with HEK293.
On to `C[C@]12CC[C@@H]3c4ccc(O)cc4C[C@@H](CCCCCCCCCS(=O)CCCC(F)(F)C(F)(F)F)[C@H]3[C@@H]1CC[C@@H]2O` (stereo partly specified), for which the max response in the assay with CRL-7250 was -49.4%.
For the molecule `CCN1CCc2nc(N)oc2CC1`, the Potency result with PC15, in the assay with PC26, with PC49, in the assay on SC27B, with TAB109 and in the assay with TAB113 was “inactive” each time. For the same molecule, the Potency result with TAB165 and with W2 was “inactive” in each case. In addition, in the assay with CRL-7250, the max response was 2.68%. Besides, in the assay with HEK293, the call was inactive.
Take `NC(=Nc1ccccc1)Nc1ccccc1`: the Potency result in the assay on PC15, in the assay with PC49, with SC27B, in the assay on TAB109, with TAB113 and in the assay with TAB165 was “inactive” in each case. Also, the Potency in the assay with W2 was 9.53 µM (active). For the same molecule, in the assay with CRL-7250, the max response is -3.1%. The molecule was classed as inactive in the assay with HEK293.
As for `CC1=C(C)C(=O)C(CCCCC#CCCCC#CCO)=C(C)C1=O`, the Potency in the assay on PC15 was 8.91 µM (active); in the assay with PC26, 7.57 µM (active); in the assay with SC27B, 7.08 µM (active); in the assay on TAB113, 7.94 µM (active); in the assay on TAB165 it was 5.01 µM (active); with W2 it was 6.01 µM (active). The Potency in the assay on HEK293 was 16.8 µM (active). Further, the Potency entry in the assay on PC49 is “inactive”. Also, the max response with CRL-7250 was -2.8%.
As for `O=C(O)CCCCCCCC(=O)O`, the Potency result in the assay with PC15, in the assay with PC26, in the assay on PC49, with SC27B, with TAB109 and in the assay with TAB113 was “inactive” in each case. Also, the Potency result with TAB165 and with W2 was “inactive” throughout. Besides, the max response in the assay with CRL-7250 was -17.5%; in the assay on HEK293 it was 3%.
Consider `CC(=O)OCC1=C(C(=O)O)N2C(=O)[C@@H](NC(=O)Cc3cccs3)[C@H]2SC1`, for which the Potency result with PC15, in the assay with PC26, with PC49, in the assay on SC27B, in the assay on TAB109 and in the assay on TAB113 was “inactive” each time. The Potency result with TAB165 and in the assay on W2 was “inactive” throughout. The max response was 1.94% in the assay on CRL-7250 and -2.75% in the assay with HEK293.
For the molecule `NCCCNCCSP(=O)(O)O`, the Potency result in the assay on PC15, in the assay on PC26, in the assay with PC49, in the assay on SC27B, in the assay with TAB109 and with TAB113 was “inactive” in each case. Further, the Potency entry in the assay with TAB165 and with W2 was “inactive” in each case. Besides, the call with CRL-7250 was inactive. The max response in the assay with HEK293 is -18.5%.
`CCN(CC)CCNC(=O)c1cc(S(C)(=O)=O)ccc1OC`: the Potency entry in the assay on PC15, in the assay with PC49, in the assay on SC27B, with TAB109, in the assay on TAB113 and in the assay with TAB165 was “inactive” throughout. Moreover, the max response in the assay on CRL-7250 is 1.79%; with HEK293, -8.18%.
`CC(C)(Oc1ccc(CCNC(=O)c2ccc(Cl)cc2)cc1)C(=O)O`: the Potency entry in the assay on PC15, with PC49, in the assay on SC27B, in the assay with TAB109, with TAB113 and with TAB165 was “inactive” each time. For the same molecule, the Potency result with W2 is “inactive”. The max response is -10.1% in the assay with CRL-7250 and -102% in the assay with HEK293.
With `CCn1cc(C(=O)O)c(=O)c2cc3c(cc21)OCO3`, the Potency entry in the assay with PC15, with PC26, in the assay with PC49, in the assay on SC27B, in the assay on TAB109 and in the assay on TAB113 was “inactive” in each case. In addition, the Potency entry with TAB165 and in the assay on W2 was “inactive” in each case. Also, the figures for the max response with CRL-7250 and in the assay with HEK293 were -16.9% and -14.3%, respectively.
Regarding `CC(=O)Oc1cc(C(C)C)c(OCCN(C)C)cc1C`, the Potency result in the assay on PC15, in the assay on PC26, in the assay on PC49, with SC27B, with TAB109 and in the assay with TAB113 was “inactive” throughout. In addition, the Potency entry with TAB165 and in the assay on W2 was “inactive” throughout. In the assay with CRL-7250, the max response was -7.06%. Moreover, in the assay on HEK293, the molecule was called inactive.
With `O=C(O)CN(CCOCCOCCN(CC(=O)O)CC(=O)O)CC(=O)O`, the Potency result in the assay with PC15, with PC26, in the assay on PC49, with SC27B, in the assay with TAB109 and in the assay on TAB113 was “inactive” in each case. Further, the Potency result in the assay with TAB165 and with W2 was “inactive” each time. Further, in the assay with CRL-7250, the outcome was inactive. The max response in the assay on HEK293 is 0.265%.
As for `Cc1nc2c([nH]1)c(=O)n(C)c(=O)n2Cc1ccco1`, the Potency result in the assay on PC15, in the assay on PC26, in the assay with PC49, with SC27B, with TAB109 and in the assay on TAB113 was “inactive” throughout. Further, the Potency result with TAB165 and in the assay on W2 was “inactive” each time. Moreover, the max response in the assay on CRL-7250 is 0.6%; with HEK293, 4.2%.
As for `Cc1ccc(=O)n(-c2ccccc2)c1`, the Potency entry with PC15, in the assay with PC26, in the assay on PC49, in the assay with SC27B, with TAB109 and with TAB113 was “inactive” each time. For the same molecule, the Potency entry with TAB165 and in the assay with W2 was “inactive” throughout. In addition, the max response is -4.72% in the assay on CRL-7250 and 4.05% in the assay on HEK293.
For `CN(C)C(=O)Oc1cccc([N+](C)(C)C)c1`, the Potency entry in the assay with PC15, in the assay with PC26, with PC49, with SC27B, in the assay on TAB109 and in the assay with TAB113 was “inactive” in each case. The Potency entry in the assay with TAB165 and in the assay with W2 was “inactive” in each case. In addition, the outcome in the assay on CRL-7250 and in the assay with HEK293 was inactive.
For `CCN(CC)CC(=O)Nc1c(C)cccc1C`, the Potency result in the assay on PC15, in the assay with PC26, in the assay on PC49, in the assay with SC27B, in the assay on TAB109 and with TAB113 was “inactive” throughout. The Potency result in the assay with TAB165 and with W2 was “inactive” throughout. Also, the max response with CRL-7250 was -12.2%; in the assay on HEK293 it was -14.5%.
On to `C[N+](C)(C)CCOC(=O)CCC(=O)OCC[N+](C)(C)C`, for which the Potency entry in the assay with PC15, in the assay on PC26, with PC49, with SC27B, in the assay with TAB109 and in the assay on TAB113 was “inactive” each time. The Potency entry in the assay on TAB165 and in the assay with W2 was “inactive” throughout. Besides, the max response in the assay with CRL-7250 is 1.65%; with HEK293, 4.43%.
Take `CCN(CC)CCNC(=O)c1ccc(NC(C)=O)cc1`: the Potency entry with PC15, in the assay with PC26, in the assay on PC49, in the assay on SC27B, with TAB109 and with TAB113 was “inactive” throughout. For the same molecule, the Potency entry with TAB165 and in the assay with W2 was “inactive” throughout. In the assay with CRL-7250, the result was inactive. Besides, the max response in the assay with HEK293 is 3.23%.
On to `CN(C)C/C=C(/c1ccc(Br)cc1)c1cccnc1`, for which the Potency entry in the assay on PC15, in the assay on PC26, in the assay with PC49, in the assay on SC27B and with TAB113 was “inactive” throughout. Also, in the assay with W2, the Potency is 8.49 µM (active). Further, the result with CRL-7250 was inactive. The max response with HEK293 was -10.5%.
